A short description of experiment [1]: qHTS assay for small molecules that induce genotoxicity in human embryonic kidney cells expressing luciferase-tagged ATAD5 - cell viability (AID 651634; calls by dose curve; note: nearly all actives have a fitted effect of over 25% in size). The gist of the method: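 Cells (HEK293T, luciferase-tagged ATAD5) are seeded at 2,000 per well, dosed with compound or DMSO vehicle, and incubated 15.5 hr at 37C and 5% CO2. CellTiter-Fluor is added for 30 min before fluorescence is measured.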

Experiment [2] is described as follows: qHTS assay for small molecule disruptors of the mitochondrial membrane potential - cell viability (AID 720634; calls by dose curve;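 note: human HepG2 liver cancer cells; series mostly up to about 83 µM; nearly all actives have a fitted effect of over 20% in size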). In outline: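 Cytotoxicity was measured by ATP quantitation in HepG2 wells that had first been treated with compound for 1 hr and stained with m-MPI dye; CellTiter-Glo incubation was 30 min at room temperature.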
Experiment [3] is described as follows: qHTS assay for small molecule disruptors of the mitochondrial membrane potential (AID 720635). Note: potency is the fitted concentration of half-maximal effect. In outline: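 HepG2 cells (2,000/well) attached overnight at 37C, then took compound for 1 hr at 37C, 5% CO2. Mito-MPS dye was added for 30 min; fluorescence was read at 490/535 nm (monomers) and 540/590 nm (aggregates).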
A short description of experiment [4]: qHTS assay to test for compound auto fluorescence at 590 nm (red) in HepG2 cells (AID 720674). The gist of the method:
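Intrinsic compound fluorescence in the red window (Ex/Em 540/590 nm) is measured in attached HepG2 cells exposed for 1 hr, DMSO vehicle as baseline, benchmarked to Rose Bengal sodium.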

Experiment [5] is described as follows: qHTS assay to test for compound auto fluorescence at 535 nm (green) in HepG2 cells (AID 720675).
Experiment [6] in a line: qHTS assay to test for compound auto fluorescence at 460 nm (blue) in HEK293 cells (AID 720678). In outline:
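Blue read-out at excitation 405 nm and emission 460 nm follows overnight compound exposure of HEK293 cells at 37C in 5% CO2. Activity is given as auto fluorescence equivalency to triamterene.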

Experiment [7] is described as follows: qHTS assay to test for compound auto fluorescence at 590 nm (red) in HEK293 cells (AID 720679). In outline:
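Red channel, Ex/Em 540/590nm; signal expressed as equivalency to Rose Bengal sodium. HEK293, 2,000 cells/well, 10% dialyzed FBS; 23 nL compound pinned after 4-5 hr attachment; overnight 37C/5% CO2 before reading.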

A short description of experiment [8]: qHTS assay to test for compound auto fluorescence at 535 nm (green) in HEK293 cells (AID 720680).
A short description of experiment [9]: qHTS assay to test for compound auto fluorescence at 460 nm (blue) in HEK293 cell free culture (AID 720681). The gist of the method: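 Test compounds were pinned into cell-free culture medium (DMEM with 10% FBS) and fluorescence was read directly at Ex/Em 405/460 nm. Signals were expressed as fluorescence equivalents of triamterene, with DMSO vehicle as control.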

Experiment [10] is described as follows: qHTS assay to test for compound auto fluorescence at 535 nm (green) in HEK293 cell free culture (AID 720682). The gist of the method:
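Intrinsic compound fluorescence is measured in culture medium containing 10% FBS, with excitation at 485 nm and detection at 535 nm, referenced to fluorescein.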

The nature of experiment [11]: qHTS assay to test for compound auto fluorescence at 590 nm (red) in HEK293 cell free culture (AID 720683). In outline: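 Tox21 10K library compounds were pinned into cell-free DMEM with 10% FBS and fluorescence was read at excitation 540 nm. Activity is expressed as Rose Bengal sodium equivalency.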
A short description of experiment [12]: qHTS assay to test for compound auto fluorescence at 590 nm (red) in HepG2 cell free culture (AID 720684). The gist of the method:
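Readout: intrinsic compound fluorescence at 590 nm emission after 540 nm excitation, scaled to Rose Bengal sodium. Matrix was cell-free MEM with 10% FBS; DMSO vehicle wells served as control.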

Experiment [13] is described as follows: qHTS assay to test for compound auto fluorescence at 460 nm (blue) in HepG2 cell free culture (AID 720685). The gist of the method:
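Cell-free plates of MEM plus 10% FBS received 23 nL compound or DMSO vehicle; blue-channel (405/460 nm) intensity scored against triamterene as reference fluorophore.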

A short description of experiment [14]: qHTS assay to test for compound auto fluorescence at 535 nm (green) in HepG2 cell free culture (AID 720686).
Experiment [15] can be described thus: qHTS assay to test for compound auto fluorescence at 460 nm (blue) in HepG2 cells (AID 720687). In outline: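 Cells (2,000/well in MEM with 10% FBS) attached overnight at 37 C, then were exposed to compound or DMSO for 1 hr at 37 C, 5% CO2. Fluorescence read at Ex/Em 405/460 nm, expressed as triamterene-equivalent signal.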
Experiment [16] in a line: qHTS assay for small molecules that induce genotoxicity in human embryonic kidney cells expressing luciferase-tagged ATAD5 (AID 651632). Note: nearly all actives have a fitted effect of over 15% in size. In outline:
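Cells were seeded at 2,000 per well, dosed with compound, and incubated 16 hr at 37C in 5% CO2. Luciferase activity was then quantified after a 30 min room-temperature incubation with Amplite.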

The target in experiment [17] is Glucocorticoid receptor (Homo sapiens) (UniProt P04150). In words: qHTS assay to identify small molecule agonists of the glucocorticoid receptor (GR) signaling pathway (AID 720691; active = well fitted activation curve with a large enough effect in the signal ratio in the repeat runs, not every such curve was filed as active; the % refers to the signal ratio). In outline: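 Steps: seed GR-bla HeLa cells, incubate 4 h at 37 C/5% CO2; pin-transfer DMSO-dissolved compounds; incubate 18 h at 37 C; add LiveBLAzer B/G FRET substrate; after 2 h at room temperature, measure fluorescence.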
Sequence of Glucocorticoid receptor (Homo sapiens) (P04150 whole entry, looked up): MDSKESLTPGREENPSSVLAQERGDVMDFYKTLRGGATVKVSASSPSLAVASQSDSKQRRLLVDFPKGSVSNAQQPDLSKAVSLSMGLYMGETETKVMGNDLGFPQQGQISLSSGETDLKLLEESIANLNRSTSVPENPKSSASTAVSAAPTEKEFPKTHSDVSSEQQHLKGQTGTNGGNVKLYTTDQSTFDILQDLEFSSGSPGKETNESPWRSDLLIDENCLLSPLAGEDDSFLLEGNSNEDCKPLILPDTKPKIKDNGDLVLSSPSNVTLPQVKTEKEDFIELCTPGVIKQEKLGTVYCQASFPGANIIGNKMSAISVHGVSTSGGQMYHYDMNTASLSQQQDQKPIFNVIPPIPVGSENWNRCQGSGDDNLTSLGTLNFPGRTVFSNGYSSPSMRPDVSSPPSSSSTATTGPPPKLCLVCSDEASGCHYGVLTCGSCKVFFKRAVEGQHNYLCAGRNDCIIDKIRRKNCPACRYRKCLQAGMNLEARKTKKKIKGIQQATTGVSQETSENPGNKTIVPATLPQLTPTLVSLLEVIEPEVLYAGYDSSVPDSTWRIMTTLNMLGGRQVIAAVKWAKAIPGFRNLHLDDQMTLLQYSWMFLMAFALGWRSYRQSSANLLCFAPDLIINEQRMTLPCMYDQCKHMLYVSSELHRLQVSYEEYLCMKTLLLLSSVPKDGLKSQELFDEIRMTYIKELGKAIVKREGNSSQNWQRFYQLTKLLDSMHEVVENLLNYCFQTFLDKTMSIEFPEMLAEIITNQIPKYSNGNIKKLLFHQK

Experiment [18] is described as follows: qHTS assay for small molecule agonists of the p53 signaling pathway - cell viability (AID 651633; calls by dose curve;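 note: p53RE-bla HCT reporter cells with a stable beta-lactamase p53 reporter; series mostly up to about 83 µM; nearly all actives have a fitted effect of over 30% in size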). In outline: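 p53RE-bla cells, seeded at 4,000 per well and rested 5 h at 37 C/5% CO2, received compounds in DMSO for 16 h at 37 C. CellTiter-Glo was then added, and luminescence was read after 30 min at room temperature to gauge cytotoxicity.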
Experiment [19] has as its target Glucocorticoid receptor (Homo sapiens) (UniProt P04150). In words: qHTS assay to identify small molecule antagonists of the glucocorticoid receptor (GR) signaling pathway (AID 720692; active = well fitted inhibition curve with a large enough effect in the signal ratio in the repeat runs, not every such curve was filed as active; the % refers to the signal ratio). The gist of the method: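 Antagonism was scored as loss of dexamethasone-driven (5 nM final) reporter signal in HeLa cells bearing a glucocorticoid response element–beta-lactamase construct, after 18 h compound exposure at 37 C and 2 h FRET substrate loading.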

Values without a mark were called inactive. Results filed as inconclusive are left out. Active and inactive are the calls of the source. Unless noted, calls come from the whole dose curve; as a rule, active = well fitted curve in the direction sought with a large enough effect in the repeat runs; inconclusive = weak or mixed curves; inactive = no such curve, though single readings can be large; an effect the other way counts as inactive or inconclusive.
% is set by controls: 0 for no effect and ±100 for the full control effect.

With `O=S1(=O)N=C(O)c2ccccc21`, the Potency entry in experiment [1], in [2], in [3], in experiment [6], in [9] and in [13] was “inactive” in each case. Also, the Potency result in experiment [15] is “inactive”. Besides, the compound was classed as inactive in experiment [4], in experiment [5], in [7], in experiment [8], in experiment [10] and in experiment [11]. Further, the call in [12] and in experiment [14] was inactive.
For the compound `Cc1cc(O)ccc1N`, the Potency entry in [16], in experiment [1], in [6], in experiment [9], in experiment [13] and in experiment [15] was “inactive” each time. For the same compound, the Potency entry in experiment [17] is “inactive”. Besides, the result in [4], in experiment [5], in experiment [7], in [8], in experiment [10] and in [11] was inactive. For the same compound, the call in experiment [12] and in experiment [14] was inactive.
Regarding `CCCCCCCCC(CO)CCCCCC` (stereo not drawn), the Potency entry in experiment [16], in experiment [1], in [2], in experiment [9], in experiment [13] and in [17] was “inactive” in each case. Further, the call in [4], in experiment [5], in experiment [7], in experiment [8], in experiment [10] and in experiment [11] was inactive. The call in [12] and in experiment [14] was inactive.
As to `S=C(S)NCCNC(=S)S`, the Potency entry in experiment [16], in experiment [18], in experiment [2], in experiment [6], in experiment [9] and in experiment [13] was “inactive” in each case. Also, the Potency result in [15], in [17] and in experiment [19] was “inactive” throughout. In addition, the outcome in [4], in [5], in experiment [7], in [8], in [10] and in [12] was inactive. Also, the result in experiment [14] was inactive.
Regarding `CCN(CC)CCNC(C(=O)OCCC(C)C)c1ccccc1` (stereo not drawn), the Potency result in experiment [16], in experiment [1], in experiment [2], in [6], in [9] and in experiment [13] was “inactive” in each case. Further, the Potency entry in experiment [17] and in experiment [19] was “inactive” each time. For the same compound, the compound was classed as inactive in experiment [4], in experiment [5], in [7], in experiment [10], in experiment [11] and in experiment [12]. Moreover, in [14], the compound was called inactive.
With `O=C(Cl)c1ccc([N+](=O)[O-])cc1`, the Potency result in experiment [16], in [1], in experiment [2], in [3], in experiment [6] and in experiment [9] was “inactive” throughout. Also, the Potency entry in experiment [15], in experiment [17] and in experiment [19] was “inactive” in each case. In addition, the outcome in [4], in experiment [5], in [8], in [10], in experiment [11] and in experiment [12] was inactive. In [14], the compound was called inactive.
Take `C=C(C)C(=O)OCCOc1ccccc1`: the Potency result in experiment [16], in [18], in experiment [2], in experiment [6], in experiment [9] and in [13] was “inactive” each time. The Potency result in [15], in experiment [17] and in experiment [19] was “inactive” each time. Besides, the outcome in experiment [4], in experiment [5], in experiment [7], in experiment [8], in experiment [10] and in experiment [11] was inactive. Moreover, the compound was classed as inactive in experiment [12] and in experiment [14].
Turning to `O=C1CCCCCO1`, the Potency result in [16], in experiment [18], in experiment [6], in experiment [9], in experiment [13] and in [15] was “inactive” each time. Moreover, the Potency entry in [17] is “inactive”. Also, the result in experiment [4], in experiment [5], in [7], in experiment [8], in [10] and in experiment [11] was inactive. For the same compound, the compound was classed as inactive in [12] and in [14].
With `O=C(O)[C@@H]1[C@H]2C[C@H]3c4[nH]c5ccccc5c4CCN3C[C@@H]2CC[C@@H]1O`, the Potency result in [16], in experiment [18], in experiment [2], in experiment [17] and in [19] was “inactive” each time. The Potency in experiment [3] was 11.4 µM (active). Also, the fluorescence, relative to Rose Bengal in experiment [4] was 0.127% [at 18.6 µM]. The fluorescence, % of fluorescein control in [5] is 0.513% [at 18.6 µM]; in experiment [14], 0.287% [at 18.6 µM]. Also, the fluorescence, % of triamterene in experiment [6] is 4.22% [at 18.6 µM]. For the same compound, the fluorescence, % of fluorescent control in experiment [7] is -0.335% [at 18.6 µM]; in [9] it was 4.98% [at 18.6 µM]; in experiment [11], 0.0861% [at 18.6 µM]; in experiment [15] it was 5.05% [at 18.6 µM]. The fluorescence, % of fluorescein in experiment [8] is -0.047% [at 18.6 µM]. Further, in experiment [12], the fluorescence, % of Rose Bengal is -0.199% [at 18.6 µM].
On to `CC(C)(C)c1cc(O)c(C(C)(C)C)cc1O`, for which the Potency entry in experiment [16], in experiment [1], in [2], in experiment [9], in [13] and in experiment [15] was “inactive” each time. In experiment [17], the Potency result was “inactive”. Moreover, the Potency in experiment [3] was 6.11 µM (active). Further, the call in [4], in [5], in experiment [7], in [10], in experiment [11] and in experiment [12] was inactive. Further, the outcome in experiment [14] was inactive.
Regarding `Cc1ccc(O)c([C@H](CCN(C(C)C)C(C)C)c2ccccc2)c1`, the Potency entry in experiment [16], in experiment [18], in experiment [2], in experiment [6], in experiment [13] and in experiment [15] was “inactive” each time. Besides, the Potency entry in experiment [17] was “inactive”. Further, the outcome in experiment [4], in [5], in experiment [8], in experiment [10], in experiment [11] and in experiment [12] was inactive. Moreover, the outcome in [14] was inactive.

For the origin of these results see PubChem BioAssay (Tox21).
